Sm TGR inh: qHTS Assay for the Inhibitors of Schistosoma Mansoni Peroxiredoxins; Schistosoma mansoni thioredoxin glutathione reductase (TGR), Q962Y6; 360,000 compounds, 3% hits; purified TGR, DTNB reduction, TNB absorbance 405 nm; Potency, µM (doses to about 114 µM), for inactives: at the top dose activity change, negative = inhibition, actives largely listed as inhibitors; also: potency is read from the fitted curve at half-maximal effect; nearly all actives have a fitted effect of over 60% in size
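First, TGR (20 nM dispensed) and NADPH were mixed with compound. Second, a 15 min room-temperature incubation followed. Third, further NADPH and then DTNB were added to start the reaction. Finally, TNB absorbance was monitored kinetically.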
HCMV antiviral: qHTS Assay for inhibitors of the human cytomegalovirus (HCMV); HFF cells, HCMV-luciferase reporter, 72 h; stronger effect = lower value; activity change, negative = inhibition, % at 57.5 µM; 410,000 compounds, 4.5% hits; in the data active = activity change below about -60%; inconclusive = no clear call, values can overlap the other calls; inactive = above about -39%
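Human foreskin fibroblasts infected with luciferase-reporter HCMV at MOI 1 PFU/cell, compounds at two doses. Luciferase measured 72 h post infection; normalized to buffer-only basal and Salinomycin (10uM) controls.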
RE007 growth inh: qHTS Assay for Inhibitors of the HIV-1 protein Vpr; Potency, µM (titrated, usually from 92.2 µM), for inactives: at the highest dose activity change, negative = less growth, actives largely listed as inhibitors; AID 651644, 2012; 360,000 compounds, 0.21% hits; S. pombe RE007 Vpr strain, BacTiter-Glo ATP luminescence, 24 h; active = well fitted falling curve with a large enough effect; inconclusive = small, poorly fitted or top-dose-only effect; inactive = no such curve, though single readings can be large or run the other way; also: potency is read from the fitted curve at half-maximal effect; nearly all actives have a fitted effect of over 50% in size
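Fission yeast strain RE007, carrying one chromosomally integrated HIV-1 vpr copy, was seeded at OD 0.01 in PMG+AL medium with 23 nL pinned compound. After 24 h at 30 °C and 99% humidity, viability was read by BacTiter-Glo luminescence.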
FMDV inh: High Throughput Screening for Foot and Mouth Disease Virus Antivirals; 410,000 compounds, 1.2% hits; Potency, µM (series often up to 57.9 µM), without a hit: at the top dose activity change, negative = inhibition, actives largely listed as inhibitors; AID 1159524, 2015; FMDV antiviral cell-based qHTS; calls by dose curve; tested in HEK293T cells; also: read-out not given here; potency is read from the fitted curve at half-maximal effect; nearly all actives have a fitted effect of over 45% in size
Giardia FBPA inh: qHTS Assay for Inhibitors of Fructose-1,6-bisphosphate Aldolase from Giardia Lamblia; purified Giardia FBPA; Potency, µM (doses to about 59.6 µM), for inactives: top-dose activity, negative = inhibition, hits mostly inhibitors; 290,000 compounds, 0.71% hits; AID 2451, 2010; A8B2U2; also: potency is read from the fitted curve at half-maximal effect; nearly all actives have a fitted effect of over 55% in size
Target sequence (A8B2U2 whole entry, looked up): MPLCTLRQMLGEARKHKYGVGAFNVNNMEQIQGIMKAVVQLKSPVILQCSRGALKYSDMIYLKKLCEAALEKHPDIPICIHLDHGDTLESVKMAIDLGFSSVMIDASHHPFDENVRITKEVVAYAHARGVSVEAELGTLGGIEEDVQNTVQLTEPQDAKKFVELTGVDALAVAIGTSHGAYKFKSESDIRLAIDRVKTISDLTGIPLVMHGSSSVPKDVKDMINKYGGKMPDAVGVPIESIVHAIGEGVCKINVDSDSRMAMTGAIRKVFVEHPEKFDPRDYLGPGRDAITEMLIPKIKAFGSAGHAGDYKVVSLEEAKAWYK
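Giardia FBPA (40 nM reagent) was preincubated 10 min at RT with compound (up to 57.5 uM final), then substrate plus GAPDH/TPI/NAD/arsenate coupling system with diaphorase/resazurin was added; resorufin fluorescence (525/598 nm) was read after 20 min.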
Tb PYK inh: qHTS of Trypanosoma Brucei Inhibitors | pyruvate kinase (Trypanosoma brucei), Q57TT1 | TbPYK enzyme, Kinase-Glo Plus ATP luminescence, 45 min | Potency, µM (highest dose often 76.8 µM), for the others: top-dose activity, negative = inhibition, actives largely listed as inhibitors | 410,000 compounds, 0.12% hits | AID 624173, 2012; also: potency is read from the fitted curve at half-maximal effect; nearly all actives have a fitted effect of over 50% in size
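Enzyme and substrate buffer are dispensed first and compound is pin-transferred. ADP at 130 uM final then starts the reaction, which runs 45 min at room temperature. Detection reagent is added for 10 min before luminescence is imaged.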
The depositor's hits bear a star; [ ] = remark or other dose. Only some compounds are listed: those with a hit (about 7.7% of all), similar ones and a draw of the others. Unless noted, calls follow the shape of the dose curve; as a rule, active = well fitted curve in the direction sought with a large enough effect; inconclusive = small, poorly fitted or top-dose-only effect, or another doubt; inactive = no such curve, though single readings can be large; an effect the other way counts as inactive or inconclusive. % is scaled to controls: 0 for no effect and ±100 for the full control effect.

For C#CCOCCOCCOCCNc1nc(N2CCN(C(=O)[C@H](CCC(=O)O)n3cc(C(N)Cc4ccc(O)cc4)nn3)CC2)nc(N2CCN(C(=O)[C@H](CCCCN)n3cc(C(N)[C@H](C)CC)nn3)CC2)n1 (stereo not given in full) the results were Sm TGR inh 31.6µM* and Giardia FBPA inh -8.6%.
`CC(C)(CO)NCc1ccccc1OCC(=O)Nc1ccccc1` gave Sm TGR inh 14.8%, HCMV antiviral 9.8, RE007 growth inh 9.2%, Giardia FBPA inh 3.5% and Tb PYK inh -2.7%.
Cc1cccc(C)c1NC(=O)CN1CCCCCC1 was read as HCMV antiviral -12.1 and Tb PYK inh 9.7%.
Screening O=C1C(Cl)=C(NCc2cccnc2)C(=O)c2ccccc21 returned Sm TGR inh 44.7µM*, HCMV antiviral -28.0, RE007 growth inh inconclusive, FMDV inh inconclusive, Giardia FBPA inh -19.4% and Tb PYK inh 3.5%.
`CC(C)Oc1ccc(Nc2cc3c(cn2)cc(-c2cccc(C(F)(F)F)c2)n3C)cc1` gave HCMV antiviral -5.1.
Screening O=P(O)(O)OC(Cn1cncn1)(Cn1cncn1)c1ccc(F)cc1F returned Tb PYK inh 3.0%.
For CCc1ccccc1N1CC(c2nc3ccccc3n2CCC2CCCCC2)CC1=O (stereo not given) the results were Sm TGR inh -3.1%, HCMV antiviral -107.7*, FMDV inh inconclusive and Tb PYK inh -0.1%.
Screening CCc1ccccc1NC(=O)C1=C(C)C(=O)OC12CCCCCC2 returned Sm TGR inh 3.5%, HCMV antiviral 0.0, FMDV inh -9.5% and Tb PYK inh -0.5%[15.4 µM].
Screening Cc1ccccc1CN1C(=O)CS/C1=N/N=C/c1ccco1 returned Sm TGR inh 11.2µM*, HCMV antiviral 9.2, RE007 growth inh -8.4%, FMDV inh -14.6%, Giardia FBPA inh -15.0% and Tb PYK inh 0.2%.
Screening Cc1ccc(C(=O)c2cc([N+](=O)[O-])ccc2N2CCOCC2)cc1 returned Sm TGR inh -6.2%, HCMV antiviral -14.7, RE007 growth inh -25.2%, FMDV inh -16.1%, Giardia FBPA inh -1.1% and Tb PYK inh -18.5%.
`O=C(CSc1nnc(-c2ccco2)n1Cc1ccccc1)c1ccccc1` gave Sm TGR inh 44.7µM*, HCMV antiviral 21.5, RE007 growth inh 6.3%, FMDV inh 18.2%, Giardia FBPA inh 0.0% and Tb PYK inh -19.3%.
Screening CCC(C)(C)n1nnnc1C(c1ccc(O)c(OC)c1)N1CCN(c2nc3ccccc3s2)CC1 (stereo not given) returned Sm TGR inh 0.708µM*, HCMV antiviral 8.5, RE007 growth inh -3.3%, FMDV inh 0.0%, Giardia FBPA inh 0.5% and Tb PYK inh -17.0%.
Screening COc1ccc(OC)c(-c2ccnc(-n3ncc(C(=O)N(C)CCO)c3C3CC3)n2)c1 returned FMDV inh 34.2%.
For COc1ccc(-c2cc(C(=O)Nc3cccc(O)c3)on2)cc1OC the results were Sm TGR inh -2.3%, HCMV antiviral 43.2, FMDV inh 40.9% and Tb PYK inh 9.8%.
`Cc1cc(N2CC(C)OC(C)C2)n2cc(-c3ccccc3)nc2n1` (stereo not given) gave Sm TGR inh -3.5%, HCMV antiviral -98.5*, RE007 growth inh 10.9%, FMDV inh 3.8%, Giardia FBPA inh -1.2% and Tb PYK inh -0.3%.
`CC(=O)c1ccc(OCCCC(=O)NC2CCCc3ccccc32)cc1` (stereo not given) gave Sm TGR inh 9.5%, HCMV antiviral -85.8*, RE007 growth inh -4.1%, FMDV inh -1.3%, Giardia FBPA inh 0.3% and Tb PYK inh -9.9%.
O=C(CN1C(=O)C(c2ccc(F)cc2)=NC12CCCCCC2)Nc1ccc(F)c(Cl)c1 was read as Sm TGR inh 2.2%, HCMV antiviral -89.8*, FMDV inh inconclusive and Tb PYK inh 2.7%.
Cc1cccc(NC(=O)c2cc(Cl)ccc2[N+](=O)[O-])c1 was read as Sm TGR inh 4.0%, HCMV antiviral -83.5*, RE007 growth inh -11.8%, FMDV inh -9.8%, Giardia FBPA inh 1.0% and Tb PYK inh -14.3%.
COC(=O)c1c(-c2ccc(Cl)cc2)noc1N1CCN(c2cccc(OC)c2)CC1 was read as Sm TGR inh -4.2%, HCMV antiviral -71.7*, FMDV inh inconclusive and Tb PYK inh 2.5%.
Screening CCOc1ccc2nc(SC3CC(=O)N(c4ccccc4)C3=O)sc2c1 (stereo not given) returned Sm TGR inh inconclusive, RE007 growth inh -14.4%, FMDV inh 16.9%, Giardia FBPA inh 1.9% and Tb PYK inh -0.3%.
For Cc1nn(C)c(C(=O)Nc2ccn(C34CC5CC(CC(C5)C3)C4)n2)c1[N+](=O)[O-] the results were Sm TGR inh -2.3%, HCMV antiviral -61.9*, RE007 growth inh 4.2%, FMDV inh inconclusive, Giardia FBPA inh -10.5% and Tb PYK inh -20.0%.
Screening C=Cc1ccc(S(=O)(=O)O)cc1 returned Giardia FBPA inh 5.7% and Tb PYK inh -5.8%.
Cc1cc([N+](=O)[O-])cc2c1NC(c1ccccn1)C1CC=CC21 (stereo not given) was read as Sm TGR inh -30.0%, HCMV antiviral -39.0, RE007 growth inh -3.2%, FMDV inh -8.9%, Giardia FBPA inh -8.6% and Tb PYK inh -26.0%.
`Cc1nn(Cc2c(Cl)cccc2Cl)c(C)c1NC(=O)c1sc2ccccc2c1Cl` gave Sm TGR inh 0.1%, HCMV antiviral -84.6*, RE007 growth inh -0.1%, FMDV inh 0.0%, Giardia FBPA inh -6.8% and Tb PYK inh 8.7%.
For CC(Sc1nnc(C2CC2)n1-c1ccccc1)C(=O)N1CCCC1 (stereo not given) the results were Sm TGR inh 31.6µM*, HCMV antiviral -17.5, RE007 growth inh -9.3%, FMDV inh -7.0% and Tb PYK inh -19.2%.
